The other results are listed elsewhere or left out. Entries that show only a call come without a potency. Results filed as inconclusive are left out. Calls of active or inactive are those of the source. The call rests on the fitted dose curve.
target: Furin (Homo sapiens) (UniProt P09958); assay: Selectivity profile for inhibitors of NSP2Pro chikungunya virus (CHIKV): Human furin counterscreen (AID 1964102); settings: Recombinant human furin enzymatic counterscreen, fluorogenic substrate; series mostly up to 50.6 µM
Sequence (P09958 whole entry, looked up): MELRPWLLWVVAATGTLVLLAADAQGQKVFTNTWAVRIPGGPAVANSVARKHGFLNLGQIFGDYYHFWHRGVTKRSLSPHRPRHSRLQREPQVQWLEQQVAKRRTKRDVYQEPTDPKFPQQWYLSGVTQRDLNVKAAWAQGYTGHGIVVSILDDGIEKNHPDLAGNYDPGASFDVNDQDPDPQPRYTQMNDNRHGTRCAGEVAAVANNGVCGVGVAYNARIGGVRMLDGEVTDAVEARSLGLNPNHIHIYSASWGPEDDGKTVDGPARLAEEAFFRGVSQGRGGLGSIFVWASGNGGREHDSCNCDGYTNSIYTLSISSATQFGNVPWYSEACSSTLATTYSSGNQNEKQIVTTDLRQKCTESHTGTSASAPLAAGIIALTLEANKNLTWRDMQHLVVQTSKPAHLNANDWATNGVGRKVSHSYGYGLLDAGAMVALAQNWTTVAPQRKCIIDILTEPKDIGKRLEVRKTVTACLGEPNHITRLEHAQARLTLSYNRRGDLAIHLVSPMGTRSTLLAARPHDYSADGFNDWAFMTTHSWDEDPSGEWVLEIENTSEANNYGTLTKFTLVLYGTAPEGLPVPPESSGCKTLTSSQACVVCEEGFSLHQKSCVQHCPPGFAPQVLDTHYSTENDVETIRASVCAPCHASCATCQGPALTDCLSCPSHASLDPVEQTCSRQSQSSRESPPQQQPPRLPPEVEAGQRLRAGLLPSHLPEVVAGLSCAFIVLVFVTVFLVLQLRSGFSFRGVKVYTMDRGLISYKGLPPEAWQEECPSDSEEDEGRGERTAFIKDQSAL
Text: PI: Natalia J. Martinez Ph.D.
National Center for Advancing Translational Sciences (NCATS),
National Institute of Health (NIH), Rockville, Maryland
Chikungunya virus (CHIKV) is a mosquito-borne RNA virus that has emerged as one of the most important global arboviral threats in the last decade. Although the first CHIKV vaccine has recently been FDA approved for use in healthy adults at increased risk, to date, there are no available antiviral drugs for CHIKV infection. CHIKV nsP2 protease plays a crucial role in the processing of the viral polypeptide precursor to release enzymes required for viral replication, thus making it a promising drug target for antiviral discovery. Here, we established a high-throughput pipeline to identify small molecule inhibitors of nsP2 proteolytic activity. The pipeline is composed of a suite of 1,536-well in vitro assays to support quantitative high-throughput (qHTS) screening campaigns. Specifically, we developed a fluorescence resonance energy transfer (FRET)-based assay using a fluorogenic peptide substrate encompassing an endogenous cleavage site and purified recombinant protease domain (nsP2pro). Using this assay, we interrogated ~37,000 small molecules, including those in drug repurposing libraries as well as chemically diverse and medicinal chemistry-friendly compounds. Hits were selected for follow-up validation against full-length nsP2 and an additional peptide. FRET-based 1,536-well assays for papain, hepatitis C virus NS3-4A, and human furin proteases were implemented to characterize compound selectivity. […] Novel compounds were identified to be potential nsP2 inhibitors and molecular docking analyses were performed to explain the binding mode of selected hits. In vitro antiviral activity was evaluated for a subset of compounds using a high-throughput CHIKV infection assay. To our knowledge, the pipeline presented here is unprecedented for CHIKV antiviral discovery research.
PROTOCOL TABLE (as described by Inglese J, Shamu CE and Guy RK. 2007)
SEQUENCE No. (e.g., 1, 2, 3, etc.); […] (e.g., Cells, Incubation, Reagent, etc.); VALUE; DESCRIPTION.
1; Enzyme; 2 uL; 1,536-well solid-bottom, black plate (Greiner Bio One).
2; Compounds; 20 nL; Echo 655 acoustic dispenser (Beckman Coulter).
3; Incubation; 15 min; room temperature in the dark.
4: Reagent; 2 uL; pERTKR-AMC.
5; Detection; Fluorescence; time 0, Viewlux microplate reader (PerkinElmer) 355 nm excitation, 460 nm emission
6; Incubation; 15 min; room temperature
7; Detection; Fluorescence; time 15; ViewLux microplate reader (PerkinElmer), 355 nm excitation, 460 nm emission.
NOTES (numbers refer to sequence numbers above).
1. Two micro-liter of furin enzyme solution (40 nM final concentration) in assay buffer (20 mM Tris-HCl pH 8.0, 150 mM NaCl, with 0.01% Tween 20) were dispensed into a 1,536-well solid-bottom black plate (Greiner Bio One) using the Kalypsys Pintool Station.
2. Twenty nano-liter of compounds, positive control Aprotinin (50 uM final concentration), or neutral control DMSO were transferred to the assay plates. Compounds in counterscreen assays were tested at 11 concentrations, 1:3 dilution points from 25 uM to 0.42 nM.
3. The assay plates were incubated in the dark for 15 min.
4. After incubation, 2 uL of 0.625 uM pERTKR-AMC substrate in assay buffer for the Furin assay was added using the Kalypsys Pintool Station.
5-7. Plates were immediately read at time 0 then covered with stainless steel gasket lids and incubated for 15 min at room temperature in the dark. Fluorescence intensity in the assay plates were again read after incubation using the ViewLux imager equipped with AMC fluorescence optics. The change in fluorescence intensity over the 15-min reaction period was normalized against DMSO and inhibitor controls as described below.
Inglese J, Shamu CE and Guy RK, Reporting data from high throughput screening of small molecule libraries, Nature Chemical Biology, 2007, 3(8): 438-441. doi.org/10.1038/nchembio0807-438.
Potency means the concentration at half of the fitted maximal effect.

| SMILES | Potency |
| --- | --- |
| CCOc1ccc(NC(=O)c2c(NC(=O)Cc3ccccc3)sc3c2CCCCC3)cc1 | inactive |
| CO[C@]1(NC(=O)CSC(F)F)C(=O)N2C(C(=O)O)=C(CSc3nnnn3CCO)CO[C@H]21 | inactive |
| COC([CH2][Hg])CNC(=O)c1ccccc1OCC(=O)O (stereo not drawn) | 2060 nM (active) |
| CCOc1ccc(NC(=O)c2c(NC(=O)Cc3ccccc3)sc3c2CCC(C)C3)cc1 (stereo not drawn) | inactive |
| CCOc1ccc(N(Cc2ccccc2)C(=O)c2nc(S(C)(=O)=O)ncc2Cl)cc1 | inactive |
| Cc1c(S(=O)(=O)O)oc2c1C(=O)C(=O)c1c-2ccc2c1CCCC2(C)C | inactive |
| C[C@@H]1[C@H](O)[C@@H]2OC(=O)C3=C2[C@H](CCC3)[C@@]12C[C@@H](c1ccoc1)OC2=O | inactive |
| Oc1ccc(OC2CCCCO2)cc1 (stereo not drawn) | inactive |
| CC(=O)N[C@@H](C(=O)O[C@H]1CCC(C)(C)[C@@H]2CCC3=C(COC3=O)[C@@]12C)C(C)C | inactive |
| N#CSc1cc(SC#N)c(N)nc1N | inactive |
| O=C(O)c1cccc(-n2[nH]c(-c3ccccc3)cc2=O)c1 | inactive |
| C[C@@H]1O[C@@H](O[C@@H]2[C@@H](O)[C@H](OCCc3ccc(O)c(O)c3)O[C@H](CO[C@@H]3O[C@H](CO)[C@@H](O)[C@H](O)[C@H]3O)[C@H]2OC(=O)/C=C/c2ccc(O)c(O)c2)[C@H](O)[C@H](O)[C@H]1O | inactive |
| CCC(C)C(=O)OC1C(C)C2(O)C(C=C(CO)CC3(O)C(=O)C(C)=CC32)C2C(C)(C)C12OC(=O)C(C)C (stereo not drawn) | inactive |
| C[C@@H]1C[C@@H](O)[C@@]23CO[C@]2(CO)C[C@@H](O)CC3[C@@]12CC(c1ccoc1)OC2=O (stereo partly drawn) | inactive |
| C=Cc1c(C)c2cc3nc(cc4[nH]c(cc5nc(cc1[nH]2)C(C)=C5CCC(=O)O)c(CCC(=O)OC)c4C)[C@@]1(C)C3=CC=C(C(=O)OC)[C@H]1C(=O)OC | inactive |
| CCc1ccccc1NC(=O)c1cnn(-c2ccc(F)cc2)c1C1CCNCC1 | inactive |
| C=CC(=O)c1ccc2ccccc2c1 | inactive |
| CC1=C(/C=C/C(C)=C/C=C/C(C)=C/C=C/C=C(C)/C=C/C=C(C)/C=C/C2=C(C)CCCC2(C)C)C(C)(C)CCC1 | inactive |

Source: PubChem BioAssay (NCATS)
